PubChem BioAssay (NCATS)
Inconclusive results are not listed. The source made the active and inactive calls. Calls come from the whole dose curve; as a rule, active = well fitted curve in the direction sought with a large enough effect; inconclusive = small, poorly fitted or top-dose-only effect, or another doubt; inactive = no such curve, though single readings can be large; an effect the other way counts as inactive or inconclusive.

What was measured:
[1] = Cellular Toxicity (caspase-3) Mesangial (AID 660); settings: mesangial cells, normalized: DMSO 0%, 100 µM tamoxifen 100%; at 91.7 µM (top of the series);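 note: combined caspase 3 and 7 activity read by Caspase-Glo luminescence; cells exposed to compound for 16 h before the caspase read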
Method in brief: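 Seed cells derived from normal human renal glomeruli, incubate 5 h, add compounds across concentrations and incubate 16 h at 37 °C. Caspase 3/7 activation is then quantified by luciferase light, with AC50 derived by Hill modeling.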

[2] = Cellular Toxicity (caspase-3) SK-N-SH (AID 661);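 note: 0% = DMSO basal and 100% = 10 µM staurosporine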
Method in brief: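 Cells were seeded and incubated 5 hr at 37 °C, dosed with compound over a concentration range for 16 hr, then given Caspase-Glo 3/7 reagent for 1 hr at room temperature before luminescence reading.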

[3] = Cellular Toxicity (caspase-3) H-4-II-E (AID 663); settings: H-4-II-E rat hepatoma, scaled: DMSO 0%, 100 µM tamoxifen 100%; at 92.2 µM (top of the series);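 note: cells exposed to compound for 16 hr before readout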
Method in brief: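 Caspase 3/7 activation measured in H-4-II-E cells in complete culture medium after 16 hr treatment at 37 °C, using luciferase-coupled substrate readout; AC50 values come from Hill-equation fits of normalized concentration-response data.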

[4] = Cellular Toxicity (caspase-3) Hek293 (AID 664); settings: HEK293 caspase-3 activation, DMSO = 0%, 100 µM tamoxifen = 100%; at 92.2 µM (top of the series);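 note: cells exposed to compound for 16 h at 37 °C before readout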
Method in brief: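 qHTS, HEK293 (human embryonic kidney), 16 h cpd exposure in complete medium. Caspase-3/7 activation = luminescence increase; normalized to DMSO/100 uM tamoxifen; Hill-fit AC50.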

[5] = Cellular Toxicity (caspase-3) N2a (AID 665);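 note: compound exposure lasted 16 h at 37 °C before readout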
Method in brief: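 Caspase-3/7 activation, measured as increased luminescence from aminoluciferin release, is quantified in mouse N2a cells exposed to compounds for 16 h. Values are normalized to DMSO and 10 uM staurosporine, with AC50 derived by Hill modelling.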

[6] = Cellular Toxicity (caspase-3) NIH 3T3 (AID 666);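 note: caspase signal read after 16 h compound exposure; 0% = DMSO basal and 100% = 100 µM tamoxifen stimulation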
Method in brief: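 Cells were plated at 1000 per well and incubated 5 hr at 37°C, then compound was added for 16 hr. Caspase-Glo 3/7 reagent followed for 20 min at room temperature before luminescence was read.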

[7] = Cellular Toxicity (caspase-3) Renal Proximal Tubule (AID 667); settings: Potency: caspase-3 activation;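 note: cells exposed to compound for 16 hours at 37 °C before detection; 0% = DMSO basal and 100% = 10 µM staurosporine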
Method in brief: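 Freshly isolated primary rat kidney proximal tubule cells, 1000/well, treated 16 hr at 37 °C, then Caspase-Glo 3/7 luminescence after 1 hr. Normalized to DMSO and 10 uM staurosporine; AC50 from Hill fit.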

[8] = target: Cytochrome P450 3A4 (Homo sapiens) (UniProt P08684); assay: qHTS Assay for Inhibitors and Substrates of Cytochrome P450 3A4 (AID 884); note: % is set by controls: 0 for no effect and ±100 for the full control effect; nearly all actives have a fitted effect of over 50% in size
Cytochrome P450 3A4 (Homo sapiens), sequence (P08684 whole entry, looked up): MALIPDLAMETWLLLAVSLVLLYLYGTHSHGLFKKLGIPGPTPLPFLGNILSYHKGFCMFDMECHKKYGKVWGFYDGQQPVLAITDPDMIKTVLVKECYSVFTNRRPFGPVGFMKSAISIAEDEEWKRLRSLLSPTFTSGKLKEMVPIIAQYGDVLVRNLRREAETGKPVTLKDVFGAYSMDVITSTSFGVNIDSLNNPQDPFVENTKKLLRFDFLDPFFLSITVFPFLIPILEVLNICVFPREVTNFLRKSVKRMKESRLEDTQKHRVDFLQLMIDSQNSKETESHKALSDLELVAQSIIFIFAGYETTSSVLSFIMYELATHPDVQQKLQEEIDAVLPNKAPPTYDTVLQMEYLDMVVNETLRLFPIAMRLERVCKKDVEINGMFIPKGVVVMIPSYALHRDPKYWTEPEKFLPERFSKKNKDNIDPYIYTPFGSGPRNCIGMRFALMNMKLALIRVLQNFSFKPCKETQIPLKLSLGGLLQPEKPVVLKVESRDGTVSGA
Method in brief: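 Luminescent readout of luciferin produced by CYP3A4 (20 nM) dealkylation of Luciferin-PPXE, 25 uM (its KM). NADPH-driven reaction ran 60 min at RT after 10 min compound preincubation; data scaled to 57 uM ketoconazole as 100% inhibition.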

[9] = Cell Viability - LYMP2-001 (AID 921);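 note: 0% = DMSO only and full inhibition = tetraoctylammonium bromide control wells; nearly all actives have a fitted effect of over 70% in size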
Method in brief: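 Human lymphoblastoid LYMP2-001 cells, 2500 per well, in complete medium, treated 24 h at 37 C. Viability from cellular ATP by CellTiter-Glo luminescence; AC50 from Hill-equation fits of qHTS concentration-response.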

[10] = MultiTox-Fluor Cytotoxicity Assay - LYMP1-001 - Dead Cells (AID 946);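 note: 0% = DMSO and 100% = tetraoctylammonium bromide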
Method in brief: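 LYMP1-001 lymphoblastoid cells (2500/well) treated 16 h at 37 C. Dead-cell protease cleavage of bis-AAF-R110 read at Ex/Em 485/520. Normalized to DMSO and 15 uM tetraoctylammonium bromide; AC50 from Hill fits.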

[11] = Cell Viability - LYMP1-002 - Assay at 16 hr (AID 948);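 note: 0% = DMSO alone and full effect = 92 µM tetraoctylammonium bromide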
Method in brief: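 LYMP1-002 human lymphoblastoid cells, 2500/well, were treated with compounds for 16 hr at 37 C in complete medium. Viability was read as intracellular ATP by CellTiter-Glo luminescence, and AC50 was derived from a Hill fit to concentration-response data.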

[12] = MultiTox-Fluor Cytotoxicity Assay - LYMP1-002 - Live Cells (AID 955); note: % is set by controls: 0 for no effect and ±100 for the full control effect
Method in brief: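 Cells were seeded at 2500 per well and incubated 5 hr. Compounds were then added for 16 hr at 37 C, followed by MultiTox-Fluor reagent for 60 min at room temperature and fluorescence reading of viable-cell protease signal.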

[13] = MultiTox-Fluor Cytotoxicity Assay - LYMP1-002 - Dead Cells (AID 960);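 note: 0% = DMSO and 100% = tetraoctylammonium bromide; nearly all actives have a fitted effect of over 60% in size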
Method in brief: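 Cells were plated, rested 5 hr, then treated with compound dilution series for 16 hr at 37 C. After adding substrate reagent and 60 min at room temperature, dead-cell protease fluorescence gave concentration-response curves fitted by the Hill equation.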

[14] = MultiTox-Fluor Cytotoxicity Assay - LYMP1-003 - Dead Cells (AID 961);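 note: 0% = DMSO and 100% = tetraoctylammonium bromide; nearly all actives have a fitted effect of over 70% in size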
Method in brief: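 LYMP1-003 human lymphoblastoid cells (2500/well) exposed to compound 16 h at 37 C in complete medium; dead-cell protease read with bis-AAF-R110 fluorescence (Ex/Em 485/520) after 60 min at room temperature. Normalized to DMSO and 15 uM tetraoctylammonium bromide; AC50 from Hill fit.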

[15] = MultiTox-Fluor Cytotoxicity Assay - LYMP1-003 - Live Cells (AID 962);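 note: 0% = DMSO only and full loss = 92 µM tetraoctylammonium bromide; cytotoxic hits lower the live-cell protease signal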
Method in brief: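 Acute cytotoxicity is scored as a drop in live-cell protease activity in human lymphoblastoid LYMP1-003 cells after 16 hr compound exposure at 37 C. AC50 values come from Hill-equation modelling of concentration-response data.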

[16] = Cell Viability - LYMP1-003 - Assay at 24 hr (AID 963);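 note: plate controls were DMSO only for no effect and tetraoctylammonium bromide positive control for full effect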
Method in brief: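 Cytotoxicity is scored as a concentration-dependent fall in ATP-linked luciferase signal in human lymphoblastoid LYMP1-003 cells treated 24 hr at 37 C in complete culture medium.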

[17] = Cell Viability - LYMP1-003 - Assay at 40 hr (AID 964); note: % is set by controls: 0 for no effect and ±100 for the full control effect; nearly all actives have a fitted effect of over 60% in size
Method in brief: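 Luminescent ATP signal (CellTiter-Glo) served as the viability read-out after 40 hr compound treatment of human lymphoblastoid LYMP1-003 cells at 37 C. Decreases in ATP were fitted with the Hill equation to give AC50.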

[18] = Cell Viability - LYMP2-003 (AID 965);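 note: cells exposed to compounds for 24 h before reading; 0% = DMSO only and full effect = 92 µM tetraoctylammonium bromide; nearly all actives have a fitted effect of over 50% in size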
Method in brief: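 Human lymphoblastoid LYMP2-003 cells, 2500/well, exposed to compounds for 24 h at 37 C in complete medium. Viability read as intracellular ATP by CellTiter-Glo luminescence; AC50 from Hill-equation fits of qHTS concentration-response data.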

[19] = MultiTox-Fluor Cytotoxicity Assay - LYMP1-001 - Live Cells (AID 947);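 note: 0% = DMSO only and full inhibition = tetraoctylammonium bromide control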
[20] = target: Cytochrome P450 3A4 (Homo sapiens) (UniProt P08684); assay: qHTS Assay for Activators of Cytochrome P450 3A4 (AID 885); note: nearly all actives have a fitted effect of over 65% in size
Method in brief: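 Human CYP3A4 dealkylates Luciferin-PPXE to luciferin, which luciferase detection converts to light. Substrate was at its KM (25uM), buffer 200mM KPO4, reaction 60 min at RT.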

O=C(O)c1ccc(Cl)cc1Cl
inactive: caspase-3 activation [1] -1.03% | outcome [2] | caspase-3 activation [3] 0.226% | caspase-3 activation [4] 2.7% | outcome [5] | outcome [6] | Potency [7] | Potency [8] | Potency [9] | outcome [10] | outcome [11] | outcome [12] | outcome [13] | Potency [14] | Potency [15] | Potency [16] | Potency [17] | Potency [18]

Clc1cc(Cl)cc(Cl)c1
inactive: caspase-3 activation [1] -0.669% | outcome [2] | caspase-3 activation [3] 0.838% | caspase-3 activation [4] 0.505% | outcome [5] | outcome [6] | Potency [7] | Potency [8] | Potency [9] | outcome [10] | outcome [11] | outcome [12] | outcome [13] | Potency [14] | Potency [15] | Potency [16] | Potency [17] | Potency [18]

CCCCC(CC)CO (stereo not drawn)
inactive: caspase-3 activation [1] -0.254% | outcome [2] | caspase-3 activation [3] 1.2% | caspase-3 activation [4] 1.6% | outcome [5] | outcome [6] | Potency [7] | Potency [8] | Potency [9] | outcome [10] | outcome [11] | outcome [12] | outcome [13] | Potency [14] | Potency [15] | Potency [16] | Potency [17] | Potency [18]

ClC/C=C/CCl
inactive: caspase-3 activation [1] 0.143% | outcome [2] | caspase-3 activation [3] 3.85% | caspase-3 activation [4] 1.61% | outcome [5] | outcome [6] | Potency [7] | Potency [8] | outcome [10] | outcome [19] | outcome [11] | outcome [12] | outcome [13] | Potency [14] | Potency [15] | Potency [16] | Potency [17] | Potency [18]

CN(C)CCCCl
inactive: caspase-3 activation [1] -0.558% | outcome [2] | caspase-3 activation [3] 0.431% | caspase-3 activation [4] -0.527% | outcome [5] | outcome [6] | Potency [7] | Potency [8] | Potency [9] | outcome [10] | outcome [11] | outcome [12] | outcome [13] | Potency [14] | Potency [15] | Potency [16] | Potency [17] | Potency [18]

C=C(C)C(=O)OCC(C)C
inactive: caspase-3 activation [1] 1.08% | outcome [2] | caspase-3 activation [3] 0.664% | caspase-3 activation [4] -0.498% | outcome [5] | outcome [6] | Potency [7] | Potency [8] | Potency [9] | outcome [10] | outcome [11] | outcome [12] | outcome [13] | Potency [14] | Potency [15] | Potency [16] | Potency [17] | Potency [18]

CC(C)N=C=NC(C)C
inactive: caspase-3 activation [1] -0.478% | outcome [2] | caspase-3 activation [3] 2.29% | caspase-3 activation [4] -0.83% | outcome [5] | outcome [6] | Potency [7] | Potency [8] | Potency [9] | outcome [10] | outcome [11] | outcome [12] | Potency [14] | Potency [15] | Potency [16] | Potency [17]

CCOC(C)(C)C
inactive: caspase-3 activation [1] -0.979% | outcome [2] | caspase-3 activation [3] -0.707% | caspase-3 activation [4] 1.78% | outcome [5] | outcome [6] | Potency [7] | Potency [8] | Potency [9] | outcome [10] | outcome [11] | outcome [12] | outcome [13] | Potency [14] | Potency [15] | Potency [16] | Potency [17]

C=CCCCCCC
inactive: caspase-3 activation [1] 0.339% | outcome [2] | caspase-3 activation [3] 1.37% | caspase-3 activation [4] -0.874% | outcome [5] | outcome [6] | Potency [7] | Potency [8] | Potency [9] | outcome [10] | outcome [11] | outcome [12] | outcome [13] | Potency [15] | Potency [16] | Potency [17] | Potency [18]

COc1cccc(N)c1
inactive: caspase-3 activation [1] 2% | outcome [2] | caspase-3 activation [3] 4.32% | caspase-3 activation [4] 7.74% | outcome [5] | outcome [6] | Potency [7] | outcome [20] | Potency [9] | outcome [10] | outcome [19] | outcome [11] | outcome [12] | outcome [13] | Potency [14] | Potency [15] | Potency [16] | Potency [17] | Potency [18]

Nc1cc([N+](=O)[O-])ccc1C(=O)O
inactive: caspase-3 activation [1] -0.673% | outcome [2] | caspase-3 activation [3] -1.05% | caspase-3 activation [4] -2.97% | outcome [5] | outcome [6] | Potency [7] | outcome [20] | Potency [9] | outcome [10] | outcome [19] | outcome [11] | outcome [12] | outcome [13] | Potency [14] | Potency [15] | Potency [16] | Potency [17] | Potency [18]

CC(C)(O)C(=O)O
inactive: caspase-3 activation [1] -0.246% | outcome [2] | caspase-3 activation [3] -0.178% | caspase-3 activation [4] 0.779% | outcome [6] | Potency [7] | Potency [8] | Potency [9] | outcome [10] | outcome [19] | outcome [11] | outcome [12] | outcome [13] | Potency [14] | Potency [15] | Potency [16] | Potency [17]

O=[N+]([O-])c1ccc(CCO)cc1
inactive: caspase-3 activation [1] -1.2% | outcome [2] | caspase-3 activation [3] 0.267% | caspase-3 activation [4] -3.11% | outcome [5] | outcome [6] | Potency [7] | Potency [8] | outcome [10] | outcome [11] | outcome [12] | outcome [13] | Potency [14] | Potency [15] | Potency [16] | Potency [17] | Potency [18]

CCCCC(CC)COC(=O)CCCCC(=O)OCC(CC)CCCC (stereo not drawn)
inactive: caspase-3 activation [1] 0.289% | outcome [2] | caspase-3 activation [3] -0.0264% | caspase-3 activation [4] 0.675% | outcome [5] | outcome [6] | Potency [7] | Potency [9] | outcome [10] | outcome [11] | outcome [12] | outcome [13] | Potency [14] | Potency [15] | Potency [16] | Potency [17] | Potency [18]

CC(C)CO
inactive: caspase-3 activation [1] 0.186% | outcome [2] | caspase-3 activation [3] -0.412% | caspase-3 activation [4] -2.74% | outcome [5] | outcome [6] | Potency [7] | Potency [9] | outcome [10] | outcome [11] | outcome [12] | outcome [13] | Potency [14] | Potency [15] | Potency [16] | Potency [17]
